Experimental data as given in PubChem BioAssay AID1159606 (Sanford-Burnham Center for Chemical Genomics, 2016).
Where “and” joins values, the source holds several entries; their conditions need not be identical. Equal entries are not always repeated. In all, about 360,000 compounds went through this assay and about 7,300 (2%) were called active. Only a selection was taken, and actives are over-represented in it overall. Values without a mark were called inactive. Cut-off read from the data, not from the text of the source: active = inhibition above about 50%; inactive = the rest.

Experiment: inhibitors of TWEAK-Fn14 signaling, primary screen, luciferase reporter cells, uHTS (AID 1159606)
Details: TWEAK-stimulated Fn14 reporter cells, luciferase luminescence, 8 h; at 10 µM; hits give high values

Structure (SMILES) | inhibition
Cc1ccc(C(=O)NCC(=O)OCc2nnc(-c3ccccc3)o2)cc1 | 9.26%
CC(=O)N1CCN(S(=O)(=O)c2cccc(C(=O)NC3CCC(C)CC3)c2)CC1 (stereo unspecified) | 3.88%
O=C1/C(=C\c2ccc([N+](=O)[O-])cc2)CS(=O)(=O)C/C1=C/c1ccc([N+](=O)[O-])cc1 | 103% (active)
CC1CN/C(=C\C(=O)c2ccc(Br)cc2)C(=O)N1 (stereo unspecified) | 62.2% (active)
CC(C)NC(=O)c1ccccc1S(=O)c1ccccc1C#N (stereo unspecified) | 3.58%
COc1ccc(CNc2c(CO)cnc3c2cnn3C)cc1 | -5.49%
COC(=O)[C@]12CCCCC=C1N(Cc1ccco1)C(=O)[C@H](CC(=O)NCCCCc1ccccc1)C2 | 16.9%
CCC(NC(=O)c1ccccc1NC(=O)c1ccccc1)C(=O)NNC(=O)CSc1nc2ccccc2o1 (stereo unspecified) | -0.91%
O=S1(=O)CC(N2CCN(CCO)CC2)CN1C1CCCC1 (stereo unspecified) | 11.3%
C(=C\c1ccccc1)/CSc1nnc(-c2cccnc2)n1Cc1ccco1 | -6.4%
C=CCSc1nnc2c(n1)-c1cccc3cccc-2c13 | -43.7%
COc1ccc(CC(=O)Nc2ccccc2NC(=O)c2ccco2)cc1OC | -18.6%
COCCN(C(=O)C(C)N1C(=O)c2ccccc2C1=O)c1c(N)n(CC(C)C)c(=O)[nH]c1=O (stereo unspecified) | 2.19%
COC(=O)c1sc(NC(=O)c2ccc(OC)cc2OC)nc1C | 69% (active)
COc1ccc(C(=O)Nc2ccccc2C(=O)N/N=C/c2ccc(O)c(OC)c2)cc1 | 103% (active)
Cc1cc(C(=O)COc2ccccc2Cl)c(C)n1C1CC1 | -10.6%
C=CCn1c(C)cc(C(=O)CN2C(=O)c3ccccc3C2=O)c1C | 63.3% (active)
COc1cc2c(cc1OC)/C(=C/C(=O)c1ccc(NC(C)=O)cc1)NCC2 | -11.2%
Cc1cccc(C)c1NC(=O)CCS(=O)(=O)c1cccc2nsnc12 | -23.2%

Structure (SMILES) | inhibition
CN(c1ccccc1)S(=O)(=O)c1cc(C(=O)Nc2nc3ccccc3[nH]2)ccc1Cl | 78.9% (active)
FC(F)(F)c1ccc2nnc(-c3c(Cl)cccc3Cl)n2c1 | 0.93%
O=[N+]([O-])c1ccccc1/C=N/n1c(COc2ccccc2)n[nH]c1=S | 17.8%
CCOC(=O)Cc1ncccc1C(=O)Nc1ccc(OC(F)(F)F)cc1 | -7.78%
Cc1nccn1-c1ccc(NC(=O)[C@H]2O[C@@H](n3ccc(=O)[nH]c3=O)[C@H](O)[C@@H]2O)cc1 | -4.03%
COc1ccc2cc(CCl)c(Cl)nc2c1 | 3.18%
CCN(CC)C(=O)c1nc[nH]c1C(=O)N(C)Cc1ccccc1 | 6.48%
COC(=O)c1cc(NC(=O)Cc2ccccc2[N+](=O)[O-])ccc1Cl | -1.56%
COc1cc(C(=O)OCC(=O)N(CC(C)C)C2CCS(=O)(=O)C2)ccc1OCC(C)C (stereo unspecified) | -5.97%
Fc1ccc(-c2ccc(CNCc3ccccn3)o2)cc1Cl | -29.9%
CCCCNC(=O)OC1CC2CC1[C@H]1CCCCN1C2=O (stereo partly specified) | 7.93%
O=C(NCC1CCCO1)c1cc2c([nH]c3ccccc32)c(-c2ccc(F)cc2)n1 (stereo unspecified) | 51% (active)
CCc1nc2ccc(C(=O)NC3CCN(Cc4ccccc4)CC3)cn2c1N(CC)CCOC | -14.1%
CC(C(=O)NCC1CCCCC1)N(C)Cc1cccc(Cl)c1 (stereo unspecified) | -0.37%
Cc1ccc(NC2CCCN(C(=O)CCC3(C)CC3)C2)cc1C (stereo unspecified) | -13.8%
O=C(CCc1ccccc1)Nc1cccc(-c2nnc(-c3ccco3)o2)c1 | 52.6% (active)
CC1=C(C)CC2C(=O)N(c3cccc4ccccc34)C(=O)C2C1 (stereo unspecified) | 11.9%
CCc1nc2ccccc2c(C(=O)NCc2ccc(OC)cc2)c1C | -1.16%
CCOc1ccc(S(=O)(=O)NCC2CCCO2)cc1 (stereo unspecified) | -13.5%

Structure (SMILES) | inhibition
Cc1c(Br)c([N+](=O)[O-])nn1CC(=O)N1CCN(Cc2ccccc2)CC1 | -4.42%
O=C(O)CC(Cn1cnnn1)c1ccccc1 (stereo unspecified) | 0.41%
CCN(CC)P(=O)(/C(Cl)=C\Nc1c(C)n(C)n(-c2ccccc2)c1=O)N(CC)CC | -1.25%
CCOc1ccc(/C(O)=C2\C(=O)C(=O)N(c3ccc(OC)cc3)C2c2ccccc2[N+](=O)[O-])cc1 (stereo unspecified) | 68.4% (active)
Clc1cccc(Cc2c(-c3cccc(Cl)c3)nc3ccc(Cl)cn23)c1 | -8.97%
CC(C)CN(C(=O)c1cccc(S(=O)(=O)N2CCCCC2)c1)C1CCS(=O)(=O)C1 (stereo unspecified) | -4.27%
COC(=O)COc1ccc(S(=O)(=O)N2CCOCC2)cc1 | 12.7%
CCOc1c(Nc2cccc(Cl)c2)c(=O)c1=O | 6.24%
CC(=O)c1c(C)n([O-])c2ccccc2[n+]1=O | -13.5%
CO/N=C(\C(=O)N[C@@H]1C(=O)N2C(C(=O)O)=C(COC(C)=O)CS[C@H]12)c1csc(N)n1 (stereo in doubt) | 15% and 5.82% and -5.11%
O=C(NCCc1ccccn1)c1ccc(COc2ccccc2)o1 | -2.18%
OCC1(CO)CC2(C1)CC(CO)(CO)C2 | 15.3%
Clc1ccc2nc(CSc3ccccc3)cn2c1 | 59.6% (active)
CCCCNc1c(-c2cccc(Sc3ccc(OC)cc3)c2)nc2ccccn12 | 53.7% (active)
COCCN(C(=O)C(C)C)c1nnc(-c2ccc(C(C)(C)C)cc2)s1 | -18%
Brc1ccc2nc(-c3ccccc3)c(Cc3ccccc3)n2c1 | -30.1%
O=C(Nc1ccc(Cl)cn1)c1ccc2c(c1)OCCO2 | 66.8% (active)
COc1ccc(S(=O)(=O)N2CCCCC2)cc1NC(=O)c1cc([N+](=O)[O-])ccc1N1CCOCC1 | 0.95%
